# Measured values published in PubChem BioAssay.
# Calls of active or inactive are those of the source.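 Rule for the calls: active = viability loss from added drug above about 55%, and viability with drug at most 40%, in both replicates (limit read from the data, passing the limit was not always enough); inconclusive = both conditions met in only one replicate; inactive = neither replicate meets both conditions.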 Peptide text beside a SMILES is read from it. * marks the point of attachment. Boc = CC(C)(C)OC(=O)*
# Assay: MRP1 drug-resistance reversers in H69AR cells – cell-based, doxorubicin co-treatment, pilot screen (AID 601)
# Conditions: H69AR cells + 2 uM doxorubicin, CellTiter-Glo, 72 h; at 10 µM; stronger effect = higher value
row,Structure (SMILES),differential viability (reversal)
1,Cc1ccc(NC2c3ncccc3C(=O)N2C2CCCCC2)cc1C (stereo not given),-4.25% (inactive)
2,O=C(O)c1c[nH]c2ccc(S(=O)(=O)N3CCN(c4ccc(F)cc4)CC3)cc2c1=O,10.9% (inactive)
3,O=C(O)Cn1cc2c(n1)CCCC2,3.98% (inactive)
4,O=C1CC(c2ccc(Cl)cc2)n2nc(N3C(=O)c4ccccc4C3=O)nc2N1 (stereo not given),-2.29% (inactive)
5,CCc1nnc(NC(=O)CSc2nnc(-c3ccc(OC)cc3)n2C)s1,5.08% (inactive)
6,COc1cccc(NC(=O)Nc2cccs2)c1,1.41% (inactive)
7,Cn1c(=O)c2c(nc(NCCCO)n2CCc2ccccc2)n(C)c1=O,-2.35% (inactive)
8,CC(=O)c1coc2ccc(OCC(=O)O)cc12,5.29% (inactive)
9,CCCN(Cc1cc2ccc(C)cc2[nH]c1=O)C(=O)c1cccnc1,-2.29% (inactive)
10,CCOP(=O)(c1ccc(N(C)C)cc1)C(O)c1ccccc1OC (stereo not given),3.56% (inactive)
11,CCOCCCn1c(=S)[nH]c2cc3c(cc2c1=O)OCO3,4.13% (inactive)
12,COc1ccc(CCNC(=O)C2CCN(Cc3nc(-c4cccc(Cl)c4)oc3C)CC2)cc1OC,-27.2% (inactive)
13,c1csc(-c2nc3nc4ccccc4nc3n2Cc2ccc3c(c2)OCO3)c1,16.4% (inactive)
14,CC(C)CC(NC(=O)OC(C)(C)C)C(=O)NC(C(=O)NC(C)C(N)=O)C(C)C (stereo not drawn) (Boc-Leu-Val-Ala-NH2; configuration not given here),19.3% (inactive)
15,COc1ccc(-c2ccc(Nc3ccc(S(=O)(=O)N4CCCC4)cc3)nn2)cc1OC,-2.87% (inactive)
16,CC1(C(=O)CSc2nc3ccccc3s2)CCC(=O)O1 (stereo not given),3.12% (inactive)
17,Cc1cc(NC(=O)CN2CCC(O)(c3cccc(F)c3)CC2)no1,22.5% (inactive)
18,COC(=O)c1[nH]c2ccccc2c1NC(=O)CN1CCC(C(N)=O)(N2CCCCC2)CC1,5.43% (inactive)
19,Cc1cc(C)n(CCCNC(=O)c2ccc3c(c2)NC(=O)CS3)n1,3.36% (inactive)
20,CCOC(=O)/C=C1\SCC(=O)N1Cc1ccc(Br)cc1,3.96% (inactive)

row,Structure (SMILES),differential viability (reversal)
1,CCOc1ccc2cc(C#N)c(SCC(=O)N3CCOCC3)nc2c1,31.8% (inactive)
2,CCN(CC)CCN1C(=O)C(O)=C(C(=O)c2ccco2)C1c1ccccn1 (stereo not given),1.63% (inactive)
3,O=C1CCC(=O)N1OCCCCOc1ccccc1,5.21% (inactive)
4,O=C(O)CCc1ccc(-c2ccc(F)cc2)n1CC(=O)O,10.8% (inactive)
5,CCN(CC)CCCN(Cc1cc2cc(OC)ccc2[nH]c1=O)C(=O)Nc1ccccc1,3.46% (inactive)
6,Cc1cccc(Cc2nnc(NC(=O)c3cccc(S(=O)(=O)N4CCOCC4)c3)s2)c1,-2.97% (inactive)
7,CC(C)(CO)NC(=O)CCCOc1ccc(Cl)cc1Cl,19% (inactive)
8,O=C(c1ccc(-c2ccccc2)cc1)N1CCN(c2ncccn2)CC1,12.7% (inactive)
9,Fc1ccc(-c2csc3nnc(SCc4cccnc4)n23)cc1,-2.03% (inactive)
10,CN(C)CCCN1C(=O)C(=O)/C(=C(/O)c2ccncc2)C1c1cccc(Br)c1 (stereo not given),5.26% (inactive)
11,CCN(CC)c1ccc(-c2c(C#N)c(N)nc(OC)c2C#N)cc1,-4.16% (inactive)
12,Cc1cc(NC(=O)CSc2nc3ccccc3n2CC(=O)N2CCCCC2)no1,8.37% (inactive)
13,CCOC(=O)C1CCN(C(c2cc3cc(C)cc(C)c3[nH]c2=O)c2nnnn2C2CCCCC2)CC1 (stereo not given),5.56% (inactive)
14,O=c1[nH]cnc2c1nc(SCc1ccccc1)n2C1OC(CO)C(O)C1O (stereo not given),8.52% (inactive)
15,COc1ccc(-c2noc(CCCC(=O)O)n2)cc1,5.04% (inactive)
16,Cc1nc(SCC(=O)N2CCC(C(N)=O)CC2)n[nH]1,3.98% (inactive)
17,COC(=O)c1ccc(NC(=O)Cn2nnc3ccccc32)cc1,17.7% (inactive)
18,O=C(CCC(=O)N1CCc2ccccc2C1)N1CCN(S(=O)(=O)c2ccccc2)CC1,-0.59% (inactive)
19,O=C(CN1C(=O)CCSc2ccccc21)Nc1ccc(F)cc1,1.06% (inactive)
20,CCC(=O)/C=C1\Sc2ccc(OC)cc2N1CCO,2.07% (inactive)

# Same assay, conditions: H69AR cells + 2 uM doxorubicin, CellTiter-Glo, 72 h; measured here: viability with 2 uM doxorubicin; at 10 µM; stronger effect = lower value
row,Structure (SMILES),viability [%]
1,Cc1ccc(NC2c3ncccc3C(=O)N2C2CCCCC2)cc1C (stereo not given),97
2,O=C(O)c1c[nH]c2ccc(S(=O)(=O)N3CCN(c4ccc(F)cc4)CC3)cc2c1=O,82.8
3,O=C(O)Cn1cc2c(n1)CCCC2,94
4,O=C1CC(c2ccc(Cl)cc2)n2nc(N3C(=O)c4ccccc4C3=O)nc2N1 (stereo not given),94.1
5,CCc1nnc(NC(=O)CSc2nnc(-c3ccc(OC)cc3)n2C)s1,98.6
6,COc1cccc(NC(=O)Nc2cccs2)c1,78.1
7,Cn1c(=O)c2c(nc(NCCCO)n2CCc2ccccc2)n(C)c1=O,89.4
8,CC(=O)c1coc2ccc(OCC(=O)O)cc12,92.7
9,CCCN(Cc1cc2ccc(C)cc2[nH]c1=O)C(=O)c1cccnc1,89.7
10,CCOP(=O)(c1ccc(N(C)C)cc1)C(O)c1ccccc1OC (stereo not given),95.1
11,CCOCCCn1c(=S)[nH]c2cc3c(cc2c1=O)OCO3,93.4
12,COc1ccc(CCNC(=O)C2CCN(Cc3nc(-c4cccc(Cl)c4)oc3C)CC2)cc1OC,101
13,c1csc(-c2nc3nc4ccccc4nc3n2Cc2ccc3c(c2)OCO3)c1,61.6
14,CC(C)CC(NC(=O)OC(C)(C)C)C(=O)NC(C(=O)NC(C)C(N)=O)C(C)C (stereo not drawn) (Boc-Leu-Val-Ala-NH2; configuration not given here),93
15,COc1ccc(-c2ccc(Nc3ccc(S(=O)(=O)N4CCCC4)cc3)nn2)cc1OC,56.5
16,CC1(C(=O)CSc2nc3ccccc3s2)CCC(=O)O1 (stereo not given),87
17,Cc1cc(NC(=O)CN2CCC(O)(c3cccc(F)c3)CC2)no1,86.6
18,COC(=O)c1[nH]c2ccccc2c1NC(=O)CN1CCC(C(N)=O)(N2CCCCC2)CC1,87.8
19,Cc1cc(C)n(CCCNC(=O)c2ccc3c(c2)NC(=O)CS3)n1,86.3
20,CCOC(=O)/C=C1\SCC(=O)N1Cc1ccc(Br)cc1,93.3

row,Structure (SMILES),viability [%]
1,CCOc1ccc2cc(C#N)c(SCC(=O)N3CCOCC3)nc2c1,42.8
2,CCN(CC)CCN1C(=O)C(O)=C(C(=O)c2ccco2)C1c1ccccn1 (stereo not given),96
3,O=C1CCC(=O)N1OCCCCOc1ccccc1,91
4,O=C(O)CCc1ccc(-c2ccc(F)cc2)n1CC(=O)O,87.2
5,CCN(CC)CCCN(Cc1cc2cc(OC)ccc2[nH]c1=O)C(=O)Nc1ccccc1,74.3
6,Cc1cccc(Cc2nnc(NC(=O)c3cccc(S(=O)(=O)N4CCOCC4)c3)s2)c1,82.2
7,CC(C)(CO)NC(=O)CCCOc1ccc(Cl)cc1Cl,79.2
8,O=C(c1ccc(-c2ccccc2)cc1)N1CCN(c2ncccn2)CC1,90.5
9,Fc1ccc(-c2csc3nnc(SCc4cccnc4)n23)cc1,84.9
10,CN(C)CCCN1C(=O)C(=O)/C(=C(/O)c2ccncc2)C1c1cccc(Br)c1 (stereo not given),89.3
11,CCN(CC)c1ccc(-c2c(C#N)c(N)nc(OC)c2C#N)cc1,83.5
12,Cc1cc(NC(=O)CSc2nc3ccccc3n2CC(=O)N2CCCCC2)no1,77.8
13,CCOC(=O)C1CCN(C(c2cc3cc(C)cc(C)c3[nH]c2=O)c2nnnn2C2CCCCC2)CC1 (stereo not given),57.2
14,O=c1[nH]cnc2c1nc(SCc1ccccc1)n2C1OC(CO)C(O)C1O (stereo not given),92.2
15,COc1ccc(-c2noc(CCCC(=O)O)n2)cc1,89.9
16,Cc1nc(SCC(=O)N2CCC(C(N)=O)CC2)n[nH]1,91.6
17,COC(=O)c1ccc(NC(=O)Cn2nnc3ccccc32)cc1,90
18,O=C(CCC(=O)N1CCc2ccccc2C1)N1CCN(S(=O)(=O)c2ccccc2)CC1,91.2
19,O=C(CN1C(=O)CCSc2ccccc21)Nc1ccc(F)cc1,97.5
20,CCC(=O)/C=C1\Sc2ccc(OC)cc2N1CCO,85.7
